Measurements: PubChem BioAssay (EPA / NIEHS)
Inconclusive results are not listed. Active and inactive are the calls of the source. The calls were made as follows, unless noted: active = hit-call score of the fitted dose curve at least 0.9, where 1 is the maximum; inactive = score below 0.9.

Key:
[1] = molecular target: Cellular tumor antigen p53 (Homo sapiens) (UniProt P04637); experiment: TOX21_p53_BLA_p2_ratio: Tox21 HCT-116 p53 Agonism Beta-lactamase Assay, Ratio, Phase 2 (AID 2283592; active = hit-call score of the fitted dose curve at least 0.9, where 1 is the maximum)
Cellular tumor antigen p53 (Homo sapiens), sequence (P04637 whole entry, looked up): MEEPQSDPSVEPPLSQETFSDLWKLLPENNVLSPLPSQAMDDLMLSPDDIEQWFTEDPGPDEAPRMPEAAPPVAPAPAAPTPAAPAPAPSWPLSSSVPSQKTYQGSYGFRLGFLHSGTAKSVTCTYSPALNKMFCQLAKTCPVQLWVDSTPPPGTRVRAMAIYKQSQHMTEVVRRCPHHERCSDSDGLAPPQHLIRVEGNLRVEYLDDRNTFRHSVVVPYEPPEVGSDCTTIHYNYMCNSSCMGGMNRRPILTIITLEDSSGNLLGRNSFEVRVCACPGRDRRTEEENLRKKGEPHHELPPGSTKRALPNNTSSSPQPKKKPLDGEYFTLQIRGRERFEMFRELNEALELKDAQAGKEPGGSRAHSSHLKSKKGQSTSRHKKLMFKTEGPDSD
Method in brief: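 Ratio endpoint: beta-lactamase cleavage of CCF4-AM, blue (460 nm) over green (530 nm). HCT116 reporter line; 16 h treatment, 37C; substrate 2 h RT.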

[2] = TOX21_p53_BLA_p3_viability: Viability Assessment in the Tox21 HCT-116 p53 Agonism Beta-lactamase Assay, Phase 3 (AID 2283593; active = hit-call score of the fitted dose curve at least 0.9, where 1 is the maximum;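 also: cells exposed to compound for 16 h before reading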)
Method in brief: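 HCT-116 cells (4000/well) rested 5 h at 37C, then got DMSO compounds by pin tool (217-fold dilution) for 16 h at 37C, 5% CO2. After the bla read, CellTiter-Glo was added and luminescence read at 30 min, room temperature.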

[3] = molecular target: Cellular tumor antigen p53 (Homo sapiens) (UniProt P04637); experiment: TOX21_p53_BLA_p3_ratio: Tox21 HCT-116 p53 Agonism Beta-lactamase Assay, Ratio, Phase 3 (AID 2283596; active = hit-call score of the fitted dose curve at least 0.9, where 1 is the maximum)
Method in brief: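 Cells were seeded at 4000/well, rested 5 h at 37C, then dosed with DMSO compound solutions (217-fold dilution) for 16 h. CCF4-AM substrate was loaded for 2 h at room temperature, and the 460/530 nm emission ratio was fitted for gain of signal versus DMSO.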

[4] = TOX21_p53_BLA_p4_viability: Viability Assessment in the Tox21 HCT-116 p53 Agonism Beta-lactamase Assay, Phase 4 (AID 2283597; active = hit-call score of the fitted dose curve at least 0.9, where 1 is the maximum;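 also: hits lower the luminescence signal meaning cytotoxicity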)
Method in brief: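 Cytotoxicity was inferred from loss of CellTiter-Glo luminescence. HCT116 cells had been dosed with compounds after 5 h plating, incubated 16 h at 37C and 5% CO2, and exposed to the CCF4-AM substrate for 2 h.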

[5] = molecular target: Cellular tumor antigen p53 (Homo sapiens) (UniProt P04637); experiment: TOX21_p53_BLA_p5_ratio: Tox21 HCT-116 p53 Agonism Beta-lactamase Assay, Ratio, Phase 5 (AID 2283599; active = hit-call score of the fitted dose curve at least 0.9, where 1 is the maximum)
Method in brief: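 HCT-116 cells carrying a p53-inducible beta-lactamase reporter were seeded at 4000 cells/well and dosed after 5 h with compound in DMSO (217-fold dilution). After 16 h at 37C, CCF4-AM substrate was added for 2 h, and the 460/530 nm emission ratio was scored as gain-of-signal versus DMSO.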

[6] = TOX21_p53_BLA_p5_viability: Viability Assessment in the Tox21 HCT-116 p53 Agonism Beta-lactamase Assay, Phase 5 (AID 2283600; active = hit-call score of the fitted dose curve at least 0.9, where 1 is the maximum)
Method in brief: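 Luciferase-coupled ATP quantitation of cells treated for 16 h (37C, 5% CO2) with test chemicals delivered in DMSO via a 217-fold dilution; 4000 cells/well; reagent incubated 30 min at room temperature before luminescence reading.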

[7] = molecular target: Cellular tumor antigen p53 (Homo sapiens) (UniProt P04637); experiment: TOX21_p53_BLA_p4_ratio: Tox21 HCT-116 p53 Agonism Beta-lactamase Assay, Ratio, Phase 4 (AID 2283601; active = hit-call score of the fitted dose curve at least 0.9, where 1 is the maximum)
Method in brief: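 HCT116 cells carrying an inducible beta-lactamase reporter were plated at 4000 cells/well, rested 5 h, then exposed to compounds in DMSO (217-fold dilution) for 16 h at 37C. CCF4-AM substrate was loaded 2 h at room temperature; 460/530 nm emission ratio scored gain-of-signal versus DMSO.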

[8] = CCTE_Shafer_MEA_dev_firing_rate_mean: CCTE's Neural Network Formation Assay for Mean Firing Rate, Shafer Lab (AID 2284031);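 also: curve fitted for loss of firing so AC50 reflects decreased mean firing rate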
Method in brief: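 Steps: seed rat cortical cells (1.5 x 10^5/well) with laminin on PEI-coated MEA; dose day 0; record DIV 5/7/9/12, full media and compound exchange after DIV 5 and 9 recordings; compute well-mean firing rate AUC.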

[9] = CCTE_Shafer_MEA_dev_per_burst_spike_percent: CCTE's Neural Network Formation Assay for Percent of Spikes in a Burst, Shafer Lab (AID 2284032);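 also: fitted as a decrease in burst spike percentage below DMSO baseline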
Method in brief: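 Value is trapezoidal AUC over recordings on days 5, 7, 9 and 12 of the well-mean fraction of spikes falling in single-electrode bursts; rat cortical cultures exposed continuously from plating, treatment renewed DIV 5 and 9, fitted downward against DMSO.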

[10] = CCTE_Shafer_MEA_dev_active_electrodes_number: CCTE's Neural Network Formation Assay for Number of Active Electrodes, Shafer Lab (AID 2284040; active = hit-call score of the fitted dose curve at least 0.9, where 1 is the maximum;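 also: potency for loss of active electrodes versus DMSO so lower counts are hits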)
Method in brief: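 Counts electrodes per well firing at least 5 spikes/min, recorded on days 5, 7, 9 and 12 in rat cortical cultures dosed continuously from plating (treatment refreshed DIV 5, 9). Value is the area under the curve over recordings, fitted downward relative to DMSO.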

[11] = CCTE_Shafer_MEA_dev_burst_rate: CCTE's Neural Network Formation Assay for Burst Rate, Shafer Lab (AID 2284042);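 also: potency for loss of burst rate below DMSO control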
Method in brief: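 Cells plated, treated day 0; recorded DIV 5, 7, 9, 12; fed and re-treated DIV 5, 9. Endpoint: bursts per recording time, active-electrode well mean, trapezoidal AUC, fitted in decreasing direction against DMSO baseline.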

[12] = CCTE_Shafer_MEA_dev_bursting_electrodes_number: CCTE's Neural Network Formation Assay for Number of Bursting Electrodes, Shafer Lab (AID 2284043; active = hit-call score of the fitted dose curve at least 0.9, where 1 is the maximum;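 also: potency is for loss of bursting electrodes relative to DMSO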)
Method in brief: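 Counted: electrodes with burst rate ≥1 per 2 min in each well. Cells: primary rat cortex, 1.5 x 10^5/well, on 16-electrode MEA wells. Exposure: DIV 0–12, compound renewed DIV 5 and 9. Recording days 5, 7, 9, 12; AUC vs DMSO baseline.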

[13] = CCTE_Shafer_MEA_dev_per_burst_interspike_interval: CCTE's Neural Network Formation Assay for Burst Interspike Interval, Shafer Lab (AID 2284044);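 also: potency for a decrease of within-burst interspike interval below DMSO level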
Method in brief: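 Rat cortical primary cultures, 16 electrodes/well; compound from plating, renewed with full media change DIV 5 and 9. Spikes via adaptive detector; per-burst ISI well-mean over active bursting electrodes; AUC of DIV 5/7/9/12 recordings; loss-direction fit vs DMSO.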

[14] = CCTE_Shafer_MEA_dev_interburst_interval_mean: CCTE's Neural Network Formation Assay for Mean Interburst Interval, Shafer Lab (AID 2284046);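 also: well-mean interburst interval of bursting electrodes as AUC over four recording days; curve fitted for decrease in interburst interval relative to DMSO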
Method in brief: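 Developing rat cortical networks on 48-well MEAs receive compound from the day of plating. Burst intervals from each active electrode are averaged per well, and AUC over the recording days is fitted in the negative direction against DMSO.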

[15] = CCTE_Shafer_MEA_dev_inter_network_spike_interval_mean: CCTE's Neural Network Formation Assay for Mean Inter-network Spike Interval, Shafer Lab (AID 2284047);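 also: potency for a decrease in mean inter-network spike interval below DMSO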
Method in brief: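 Rat cortical cultures, 1.5 x 10^5 cells/well on 48-well MEA plates; continuous exposure days 0–12, medium and compound refreshed DIV 5, 9. Mean time between consecutive network-spike peaks; AUC across DIV 5/7/9/12; DMSO baseline, negative fitting direction.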

[16] = CCTE_Shafer_MEA_dev_network_spike_number: CCTE's Neural Network Formation Assay for Number of Network Spikes, Shafer Lab (AID 2284048);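 also: synchronized bursts across electrodes counted on days 5 7 9 12 and integrated as AUC; fit as a loss of signal meaning fewer network spikes than DMSO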
Method in brief: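 Extracellular recordings from 16-electrode wells track network formation in rat cortical cultures under continuous treatment from plating. The endpoint is network spike number, expressed as AUC across DIV 5–12 relative to DMSO vehicle.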

[17] = CCTE_Shafer_MEA_dev_network_spike_peak: CCTE's Neural Network Formation Assay for Mean Number of Electrodes in Network Spike, Shafer Lab (AID 2284049);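 also: fitted for loss of signal meaning fewer electrodes in network spikes than DMSO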
Method in brief: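 Continuous 12-day exposure of rat cortical cultures, starting at plating, on MEA plates. Endpoint: electrodes participating in network-spike peaks, AUC across DIV 5–12, DMSO as negative control.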

[18] = CCTE_Shafer_MEA_dev_spike_duration_mean: CCTE's Neural Network Formation Assay for Mean Spike Duration, Shafer Lab (AID 2284051);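 also: mean network spike duration pooled as area under curve over DIV 5 to 12 recordings; potency for a decrease in mean network spike duration versus DMSO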
Method in brief: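 Readout is the average length of network spikes, clustered firing across electrodes, summed over DIV 5, 7, 9 and 12 as area under the curve. Neurons from rat cortex developed networks on MEA plates under continuous 12-day exposure.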

[19] = CCTE_Shafer_MEA_dev_network_spike_duration_std: CCTE's Neural Network Formation Assay for Standard Deviation of Network Spike Duration, Shafer Lab (AID 2284052);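 also: area under curve of spike duration SD across recording days 5 to 12; hits are decreases in network spike duration SD versus DMSO vehicle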
Method in brief: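 Read-out is the trapezoidal area-under-the-curve across recordings made on days 5, 7, 9 and 12, fitted in the negative direction against DMSO baseline. Neurons were primary rat cortical cells treated from day 0, with treatment renewed at each feed.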

[20] = CCTE_Shafer_MEA_dev_per_network_spike_spike_number_mean: CCTE's Neural Network Formation Assay for Mean Number of Spikes in a Network Spike, Shafer Lab (AID 2284053)
Method in brief: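 Continuous twelve-day exposure of developing rat cortical networks grown over 16 microelectrodes per well; spontaneous firing is captured at four time points, and the per-network-spike spike number is integrated over development by trapezoidal AUC.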

[21] = CCTE_Shafer_MEA_dev_per_network_spike_spike_percent: CCTE's Neural Network Formation Assay for Percent of Spikes in a Network Spike, Shafer Lab (AID 2284054)
Method in brief: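 Developing networks of rat cortical neurons are dosed at day 0 and recorded extracellularly four times up to day 12. The endpoint is the area under the curve of percent spikes in network spikes, fitted in the negative direction relative to DMSO.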

Measured: AC50

CCC[CH2][Sn]([CH2]CCC)([CH2]CCC)[O][Sn]([CH2]CCC)([CH2]CCC)[CH2]CCC
active: [2] 236 nM | [3] 348 nM | [4] 668 nM | [5] 2030 nM | [6] 1370 nM | [7] 2220 nM | [8] 24.5 nM | [9] 34.2 nM | [10] 42.9 nM | [11] 29.1 nM | [12] 37.8 nM | [13] 76.8 nM | [14] 76.2 nM | [15] 31.5 nM | [16] 56.4 nM | [17] 45.7 nM | [18] 30.8 nM | [19] 31.2 nM | [20] 29 nM | [21] 77 nM
inactive: [1]
